Measured values as given in PubChem BioAssay AID1159580 (chemical genetic matrix, 2015).
About 2,000 (36%) of roughly 5,500 compounds were called active. Roughly 18% stayed inconclusive and do not appear here. No stated cut-off is given here; in the data, active means normalized growth mostly below about 0.91 (no sharp cut-off); inconclusive means no clear call, values can overlap the other calls; inactive means mostly above about 0.92. This is one part of the list.

Assay: chemical genetic growth profiling, strain panel (AID 1159580);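 further: tested at 20 µM; growth read once vehicle control cultures reached saturation at 30 °C; 1 = growth at the plate median or of vehicle wells; lower values mean less growth of the strain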
Conditions: growth OD
[1] = S. cerevisiae deletion strains, locus YAL013W, strain DEP1, active compounds read low
[2] = S. cerevisiae deletion strains, locus YBR229C, strain ROT2, active compounds read low
[3] = S. cerevisiae deletion strains, locus YDL101C, strain DUN1, active compounds read low
[4] = S. cerevisiae deletion strains, locus YDR150W, strain NUM1, active compounds read low
[5] = S. cerevisiae deletion strains, locus YEL061C, strain CIN8, active compounds read low
[6] = S. cerevisiae deletion strains, locus YGR078C, strain PAC10, active compounds read low
[7] = S. cerevisiae deletion strains, locus YGR229C, strain SMI1, active compounds read low
[8] = S. cerevisiae deletion strains, locus YHR030C, strain SLT2, active compounds read low
[9] = S. cerevisiae deletion strains, locus YJR043C, strain POL32, active compounds read low
[10] = S. cerevisiae deletion strains, locus YJR075W, strain HOC1, active compounds read low
[11] = S. cerevisiae deletion strains, locus YKL190W, strain CNB1, active compounds read low
[12] = S. cerevisiae deletion strains, locus YLR039C, strain RIC1, active compounds read low
[13] = S. cerevisiae deletion strains, locus YLR262C, strain YPT6, active compounds read low
[14] = S. cerevisiae deletion strains, locus YMR263W, strain SAP30, active compounds read low
[15] = S. cerevisiae deletion strains, locus YMR307W, strain GAS1, active compounds read low
[16] = S. cerevisiae deletion strains, locus YNL128W, strain TEP1, active compounds read low
[17] = S. cerevisiae deletion strains, locus YNL153C, strain GIM3, active compounds read low
[18] = S. cerevisiae deletion strains, locus YNL322C, strain KRE1, active compounds read low
[19] = S. cerevisiae deletion strains, locus YPL055C, strain LGE1, active compounds read low
[20] = S. cerevisiae deletion strains, locus YPL241C, strain CIN2, active compounds read low
[21] = S. cerevisiae strains, strain wild type, active compounds read low
[22] = S. cerevisiae deletion strains, locus YHR087W, strain rtc3, active compounds read low
[23] = S. cerevisiae deletion strains, locus YJL187C, strain SWE1, active compounds read low
[24] = S. cerevisiae deletion strains, locus YLR058C, strain SHM2 (second series), active compounds read low
[25] = S. cerevisiae deletion strains, locus YLR085C, strain ARP6, active compounds read low
[26] = S. cerevisiae deletion strains, locus YML094W, strain GIM5, active compounds read low
[27] = S. cerevisiae deletion strains, locus YMR219W, strain ESC1, active compounds read low
[28] = S. cerevisiae deletion strains, locus YNL298W, strain CLA4 (second series), active compounds read low
[29] = S. cerevisiae deletion strains, locus YNR030W, strain Alg12, active compounds read low
[30] = S. cerevisiae deletion strains, locus YPR135W, strain CTF4, active compounds read low

Measured: normalized growth

COC(=O)c1c(Cl)c(Cl)c(C(=O)OC)c(Cl)c1Cl
inactive: [1] 0.991 | S. cerevisiae deletion strains, locus YBR021W, strain FUR4, active compounds read low 0.972 | [2] 1 | S. cerevisiae deletion strains, locus YCL029C, strain bik1, active compounds read low 1.01 | S. cerevisiae deletion strains, locus YDL035C, strain GPR1, active compounds read low 1.01 | S. cerevisiae deletion strains, locus YDL074C, strain BRE1, active compounds read low 0.927 | [3] 0.978 | S. cerevisiae deletion strains, locus YDL134C, strain PPH21, active compounds read low 0.998 | S. cerevisiae deletion strains, locus YDL185W, strain tfp1, active compounds read low 1.01 | S. cerevisiae deletion strains, locus YDL192W, strain arf1, active compounds read low 1 | S. cerevisiae deletion strains, locus YDR101C, strain arx1, active compounds read low 0.995 | [4] 1 | S. cerevisiae deletion strains, locus YDR162C, strain NBP2, active compounds read low 0.997 | S. cerevisiae deletion strains, locus YDR318W, strain mcm21, active compounds read low 1 | S. cerevisiae deletion strains, locus YDR388W, active compounds read low 1 | S. cerevisiae deletion strains, locus YDR502C, strain sam2, active compounds read low 0.999 | [5] 0.999 | S. cerevisiae deletion strains, locus YER110C, active compounds read low 1 | S. cerevisiae deletion strains, locus YER155C, strain BEM2, active compounds read low 0.984 | S. cerevisiae deletion strains, locus YER167W, strain BCK2, active compounds read low 0.998 | S. cerevisiae deletion strains, locus YGL078C, strain dbp3, active compounds read low 1.01 | S. cerevisiae deletion strains, locus YGL086W, strain mad1, active compounds read low 0.998 | S. cerevisiae deletion strains, locus YGL248W, strain PDE1, active compounds read low 1.01 | [6] 0.987 | S. cerevisiae deletion strains, locus YGR135W, strain pre9, active compounds read low 0.994 | [7] 0.988 | S. cerevisiae deletion strains, locus YGR252W, strain gcn5, active compounds read low 0.944 | [8] 0.971 | S. cerevisiae deletion strains, locus YHR079C, strain IRE1 (second series), active compounds read low 1 | S. cerevisiae deletion strains, locus YHR094C, strain hxt1, active compounds read low 1 | S. cerevisiae deletion strains, locus YHR129C, strain ARP1, active compounds read low 0.996 | S. cerevisiae deletion strains, locus YHR200W, strain rpn10, active compounds read low 1 | S. cerevisiae deletion strains, locus YIL066C, strain RNR3, active compounds read low 0.984 | S. cerevisiae deletion strains, locus YIL073C, strain SPO22, active compounds read low 1.03 | S. cerevisiae deletion strains, locus YIL125W, strain kgd1, active compounds read low 0.994 | S. cerevisiae deletion strains, locus YIR030C, strain dcg1, active compounds read low 1.01 | S. cerevisiae deletion strains, locus YJL095W, strain BCK1, active compounds read low 0.962 | S. cerevisiae deletion strains, locus YJL134W, strain LCB3, active compounds read low 1 | S. cerevisiae deletion strains, locus YJL168C, strain set2, active compounds read low 1 | S. cerevisiae deletion strains, locus YJL187C, strain SWE1 (second series), active compounds read low 1.01 | [9] 0.969 | [10] 0.978 | S. cerevisiae deletion strains, locus YKL009W, strain mrt4, active compounds read low 0.987 | S. cerevisiae deletion strains, locus YKL068W, active compounds read low 0.996 | S. cerevisiae deletion strains, locus YKL085W, strain MDH1 (second series), active compounds read low 0.995 | S. cerevisiae deletion strains, locus YKL085W, strain MDH1, active compounds read low 0.995 | [11] 0.998 | S. cerevisiae deletion strains, locus YKR001C, strain vps1, active compounds read low 1.03 | [12] 1.24 | S. cerevisiae deletion strains, locus YLR058C, strain SHM2, active compounds read low 1 | S. cerevisiae deletion strains, locus YLR102C, strain apc9, active compounds read low 1.01 | [13] 1.18 | S. cerevisiae deletion strains, locus YLR268W, strain sec22, active compounds read low 0.992 | S. cerevisiae deletion strains, locus YLR330W, strain CHS5, active compounds read low 1 | S. cerevisiae deletion strains, locus YLR342W, strain FKS1 (second series), active compounds read low 1.01 | S. cerevisiae deletion strains, locus YLR371W, strain rom2, active compounds read low 1.01 | S. cerevisiae deletion strains, locus YLR418C, strain cdc73, active compounds read low 0.929 | S. cerevisiae deletion strains, locus YML016C, strain PPZ1, active compounds read low 0.993 | S. cerevisiae deletion strains, locus YML032C, strain rad52, active compounds read low 1.01 | S. cerevisiae deletion strains, locus YML124C, strain tub3, active compounds read low 1.01 | S. cerevisiae deletion strains, locus YMR078C, strain ctf18, active compounds read low 1.01 | S. cerevisiae deletion strains, locus YMR223W, strain ubp8, active compounds read low 1 | [14] 0.987 | [15] 0.972 | S. cerevisiae deletion strains, locus YNL067W, strain RPL9B, active compounds read low 0.985 | [16] 1 | [17] 1 | S. cerevisiae deletion strains, locus YNL233W, strain BNI4, active compounds read low 1.01 | S. cerevisiae deletion strains, locus YNL250W, strain rad50, active compounds read low 1.01 | S. cerevisiae deletion strains, locus YNL271C, strain bni1, active compounds read low 1.01 | S. cerevisiae deletion strains, locus YNL298W, strain CLA4, active compounds read low 0.997 | S. cerevisiae deletion strains, locus YNL307C, strain MCK1, active compounds read low 0.998 | [18] 0.994 | S. cerevisiae deletion strains, locus YNR052C, strain pop2, active compounds read low 1.02 | S. cerevisiae deletion strains, locus YOL006C, strain TOP1, active compounds read low 0.914 | S. cerevisiae deletion strains, locus YOL012C, strain htz1 0.967 | S. cerevisiae deletion strains, locus YOL147C, strain pex11, active compounds read low 1.01 | S. cerevisiae deletion strains, locus YOR061W, strain CKA2, active compounds read low 0.999 | S. cerevisiae deletion strains, locus YOR069W, strain VPS5, active compounds read low 1 | S. cerevisiae deletion strains, locus YOR136W, strain idh2, active compounds read low 1 | S. cerevisiae deletion strains, locus YOR144C, strain elg1, active compounds read low 1 | S. cerevisiae deletion strains, locus YOR184W, strain ser1, active compounds read low 0.989 | S. cerevisiae deletion strains, locus YOR316C, strain cot1, active compounds read low 1 | [19] 0.937 | [20] 0.99 | S. cerevisiae deletion strains, locus YPR119W, strain clb2, active compounds read low 1 | S. cerevisiae deletion strains, locus YPR141C, strain kar3, active compounds read low 1.01 | S. cerevisiae deletion strains, locus YPR163C, strain tif3, active compounds read low 1 | S. cerevisiae deletion strains, locus YPR167C, strain met16, active compounds read low 0.995 | S. cerevisiae deletion strains, strain wtn01, active compounds read low 0.998 | [21] 0.991

COC(=O)c1c(C)[nH]c(C)c1C(=O)c1ccccc1Cc1ccccc1
inactive: S. cerevisiae deletion strains, locus YAL040C, strain CLN3, active compounds read low 0.995 | S. cerevisiae deletion strains, locus YCL061C, strain MRC1 (second series), active compounds read low 1 | S. cerevisiae deletion strains, locus YDR363W, strain ESC2, active compounds read low 1.02 | S. cerevisiae deletion strains, locus YER002W, strain NOP16, active compounds read low 0.984 | [6] 0.989 | [7] 1.06 | [17] 0.987 | S. cerevisiae deletion strains, locus YNL175C, strain NOP13, active compounds read low 0.986 | S. cerevisiae deletion strains, locus YNL197C, strain WHI3, active compounds read low 0.983 | S. cerevisiae deletion strains, locus YNL224C, strain SQS1, active compounds read low 0.983 | [18] 1.01 | S. cerevisiae deletion strains, locus YOR083W, strain WHI5 (second series), active compounds read low 0.964 | [19] 1.01 | [20] 1

COC(=O)c1c(C)[nH]c(C)c1C(C)=O
inactive: [1] 1.03 | [2] 1.01 | [3] 0.968 | [4] 1.01 | [5] 1.01 | [6] 1.03 | [8] 1.05 | [22] 1.03 | [23] 0.995 | [9] 0.976 | [10] 0.999 | [11] 1.01 | [12] 1.07 | [24] 1 | [25] 1.18 | [13] 1.02 | [26] 1.04 | [27] 1.01 | [14] 1 | [15] 1.03 | [17] 0.994 | [28] 1.01 | [18] 1.01 | [29] 1.04 | [19] 1.05 | [20] 1.08 | [21] 1.01
active: [30] 1.36 [resistant]

Cc1ccc(Oc2ccc(C)cc2)cc1
inactive: [1] 0.993 | [2] 0.999 | [3] 1.01 | [4] 0.999 | [5] 0.976 | [6] 1 | [22] 1.03 | [23] 0.993 | [9] 0.992 | [10] 1.01 | [11] 1 | [12] 0.897 | [24] 0.991 | [25] 0.864 | [13] 0.889 | [26] 1.06 | [27] 1 | [14] 0.969 | [16] 0.995 | [17] 0.999 | [28] 0.96 | [18] 0.993 | [29] 0.962 | [19] 1.02 | [20] 0.936 | [30] 0.912
active: [8] 0.663
